Source: PubChem BioAssay (National Center for Advancing Translational Sciences (NCATS))
HCV inh – blocks hepatitis C virus; Potency, µM (highest dose often 41.8 µM), usual class: inhibitors; 340,000 compounds, 3.4% hits; Huh7.5.1 HCVcc-Cre infection, luciferase reporter, 44 h
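Luciferase read-out (15 sec integration) after a 15 min room-temperature substrate step quantifies HCVcc-Cre infection. Cells, 1,000 per well, had compound added 4 h post-plating, then virus at ~0.5 moi, and were cultured 44 h.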
Sm TGR block – inhibitors of Schistosoma mansoni thioredoxin glutathione reductase; Q962Y6; purified TGR, DTNB reduction, TNB absorbance 405 nm; Potency, µM (top dose mostly 114 µM), hits mostly inhibitors; 360,000 compounds, 3% hits; note: nearly all actives have a fitted effect of over 60% in size
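First, TGR (20 nM dispensed) and NADPH were mixed with compound. Second, a 15 min room-temperature incubation followed. Third, further NADPH and then DTNB were added to start the reaction. Finally, TNB absorbance was monitored kinetically.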
FMDV inh – foot and mouth disease virus antiviral activity; FMDV antiviral cell-based qHTS; Potency, µM (titrated, usually from 57.9 µM), actives largely listed as inhibitors; 410,000 compounds, 1.2% hits; AID 1159524; calls by dose curve; tested in HEK293T cells; note: read-out not given here; nearly all actives have a fitted effect of over 45% in size
VACV Venus inh – inhibitors of vaccinia virus (Venus reporter). Vaccinia virus Venus reporter expression, fluorescence. 330,000 compounds, 0.46% hits. Potency, µM (titrated, usually from 36.5 µM), actives largely listed as inhibitors. AID 720580; calls by dose curve; tested in A549 cells; note: nearly all actives have a fitted effect of over 30% in size
HCMV inh – inhibitors of human cytomegalovirus | 410,000 compounds, 4.5% hits | AID 1259415 | HFF cells, HCMV-luciferase reporter, 72 h; active compounds read low | activity change, negative = inhibition, % at 57.5 µM; in the data active = activity change below about -60%; inconclusive = no clear call, values can overlap the other calls; inactive = above about -39%
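HFF cells seeded 16 h at 37C, treated with compounds, infected with luciferase-reporter HCMV at MOI 1 PFU/cell; luciferase read at 72 h post infection, normalized to buffer-only and Salinomycin controls.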
Vaccinia mCherry – vaccinia inhibition (mCherry reporter) | AID 720579 | Potency, µM (doses to about 36.5 µM), hits mostly inhibitors | Vaccinia virus mCherry reporter infection, fluorescence | 310,000 compounds, 0.63% hits; calls by dose curve; tested in A549 cells; note: nearly all actives have a fitted effect of over 35% in size
Hits are given with their value; i = inactive; ? = inconclusive; nt = no result given; [ ] = remark or other dose. This is a sample that favours compounds with a hit; in the whole collection about 9.3% have one here. Unless noted, calls come from the whole dose curve; as a rule, active = well fitted curve in the direction sought with a large enough effect; inconclusive = small, poorly fitted or top-dose-only effect, or another doubt; inactive = no such curve, though single readings can be large; an effect the other way counts as inactive or inconclusive.

SMILES	HCV inh	Sm TGR block	FMDV inh	VACV Venus inh	HCMV inh	Vaccinia mCherry
COc1ccc(-c2oc(=O)c3cc(OC)c(OC)cc3c2/C=C/c2cccc([N+](=O)[O-])c2)cc1	i	?	i	?	i	?
Cc1c(C(=O)N2CCOCC2)oc2ccc(Br)cc12	i	i	i	i	i	i
CCN(CC)S(=O)(=O)c1ccc(Cl)c(NC(=O)COC(=O)c2ccc(O)cc2)c1	?	i	?	i	i	i
CC(C)n1ncc2c(C(=O)NCCOc3ccccc3F)cc(C3CC3)nc21	?	nt	?	i	?	i
Cc1cc(=O)[nH]c(/N=C(\N)Nc2cccc3ccccc23)n1	i	i	i	?	i	i
CCOC(=O)Cc1csc(NC(=O)COc2ccc(N(C)S(=O)(=O)c3ccc(C)cc3)cc2)n1	?	i	18µM	i	i	i
Cc1ccc(NC(=O)COc2ccccc2CNC(C)(C)CC(C)(C)C)cc1	?	i	i	nt	-64.7	nt
CCN(CC)C(=O)Cn1nnc(-c2ccc(C)o2)n1	i	25µM	i	nt	i	nt
C=CCNC(=S)NNC(=O)c1cccn(Cc2ccc(Cl)c(Cl)c2)c1=O	?	i	i	nt	i	nt
O=S(=O)(/N=C(/Nc1ccccc1F)c1ccccc1)c1ccccc1	i	i	i	i	i	nt
COc1ccc(Cl)cc1NC(=O)CCCS(=O)(=O)c1nc(-c2ccc(OC)c(OC)c2)cc(C(F)(F)F)n1	nt	i	?	i	-99.3	i
O=C(CSc1n[nH]c(-c2ccco2)n1)N1c2ccccc2Sc2ccccc21	i	35µM	i	nt	i	nt
CCc1c(-c2ccccc2)nc2sc3c(c2c1N)CCCC3	25µM	i	i	?	-92	?
Cc1cc(Nc2ccccc2C)c2cccc(C)c2n1	nt	i	i	i	i	i
CCOC(=O)Cn1cc(C(=O)c2ccccc2)c2ccccc21	i	i	i	nt	i	nt
Cn1c(=O)n(-c2ccc(Br)cc2F)c(=O)c2sc3ccccc3c21	nt	i	i	i	i	i
Cc1cc2nc(CCN(C(=S)NCC(C)C)C3CCCC3)[nH]c2cc1C	?	i	nt	?	-85.3	?
CCC(=O)N(Cc1cc2ccc(C)cc2[nH]c1=O)c1ccccc1OC	i	89.1µM	i	nt	i	nt
COc1ccccc1NC(=O)CN1C(=O)C2(SCC(=O)N2c2ccc(F)c(F)c2)c2ccccc21 (stereo unspecified)	nt	i	i	i	i	i
COC(=O)c1cccc(NC(=S)NCCC2=CCCCC2)c1	12.6µM	i	i	?	?	i[1.46 µM]
Cc1csc(NC(=O)c2ccc(S(=O)(=O)N(C)c3ccccc3)cc2)n1	?	i	?	i	i	nt
CCOC(=O)c1c2c(c(=S)n(-c3ccccc3)c1N)CCC2	?	?	i	nt	i	nt
CSC1=C(C#N)C(c2ccc(Cl)cc2)C2=C(CC(C)(C)CC2=O)N1 (stereo unspecified)	11.2µM	28.2µM	i	i	-67.9	i
CCOc1ccc(N2CC(C(=O)N3CCCc4ccccc43)CC2=O)cc1 (stereo unspecified)	i	i	i	i	i	i
N#Cc1ccccc1OCC(=O)Nc1cccc(S(=O)(=O)N2CCCCCC2)c1	?	i	i	i	i	i
SMILES	HCV inh	Sm TGR block	FMDV inh	VACV Venus inh	HCMV inh	Vaccinia mCherry
CC(C)N(C(=O)[C@H]1CC(CC(=O)NCCCn2ccnc2)C(=O)N2CCc3c([nH]c4ccccc34)[C@]12C)C(C)C (stereo partly specified)	i	nt	i	i	i	?
NC(Cc1ccc(Cl)cc1)c1csc(Nc2ncccn2)n1 (stereo unspecified)	nt	nt	i	7.9µM	i	10µM
CCC(C)(C)n1nnnc1C(c1cc2cc(C)cc(C)c2[nH]c1=O)N1CCCC1 (stereo unspecified)	?	22µM	i	nt	i	nt
Cc1ccc(Cn2ccc(NC(=O)c3nn(C)cc3[N+](=O)[O-])n2)cc1	?	i	i	i	-77.4	?
CC(C)(C)c1cc(NCCCn2ccnc2)n2ncc(-c3ccccc3)c2n1	?	i	i	i	i	i
Cc1cccc(N(Cc2cc3ccccc3[nH]c2=O)S(=O)(=O)c2ccccc2)c1	i	i	?	i	?	i
COc1ccc(NC(=O)[C@@H]2CC=C[C@@H]3CCN(Cc4ccccc4)C(=O)[C@@H]32)cc1	i	nt	i	i	i	i
CC(=O)Nc1ccc(Oc2cc(C#N)c(C#N)cc2N2CCCCCC2)cc1	?	i	18µM	?	?	?
Cc1ccc(N(Cc2cc3ccc(C)cc3[nH]c2=O)C(=O)c2ccco2)c(C)c1	?	8.91µM	i	nt	i	nt
CN(C)CCNC(=O)COc1ccc(C23CC4CC(CC(C4)C2)C3)cc1	11.2µM	i	i	?	-67.7	i
Oc1ccc2ccccc2c1/C=C/c1ccc2c(Br)cc(Br)c(O)c2n1	?	nt	i	i	i	?
COc1cc(NC(=S)NCCC(c2ccccc2)c2ccccc2)cc(OC)c1	22.4µM	i	i	i	?	i
Cc1ccc(C(NC(=O)N2CCCCC2)=C(Cl)Cl)cc1F	?	i	?	nt	-80	nt
Cc1sc(NC(=O)c2ccco2)c(C(c2cccnc2)N2CCN(C)CC2)c1C (stereo unspecified)	?	35µM	i	i	i	i
CCCCN(C)C(=O)c1sc(=O)n(Cc2ccccc2F)c1C	nt	nt	i	i	i	i
Cc1oc(C)c2c(=O)cc(-c3ccc4c(c3)OCO4)cc(OC(=O)c3ccccc3Cl)c12	nt	39.8µM	i	i	i	i
CCOC(=O)[C@]12Cc3cc(OC)ccc3[C@H]1N(C)C(=O)c1cc(OC)ccc12	nt	nt	11.2µM	i	-106.0	?
O=C(Nc1ncccn1)c1cc(-c2ccc(F)cc2)nc2ccccc12	i	i	31.6µM	i	i	i
COc1ccc(C(=O)N/N=C/c2ccc(OC)c(CN3CCCc4ccccc43)c2)cc1	6.31µM	i	i	i	?	i
